KDM5B inhibitor = Primary screen for KDM5B Histone Demethylases FDH-coupled qHTS; AID 1347165, 2019; 220,000 tested, 2.6% active; KDM5B demethylase, FDH-coupled NADH fluorescence (FDH is formaldehyde dehydrogenase); Lysine-specific demethylase 5B (Homo sapiens), Q9UGL1; Potency, µM (series often up to 57.7 µM), hits mostly inhibitors; active = well fitted inhibition curve with a large enough effect; note: 0% is about no effect; nearly all actives have a fitted effect of over 70% in size
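Coupled FDH/NAD⁺ fluorescence readout. KDM5BΔAP 200 nM final; compound titration, 10 min RT preincubation; substrate mix 12.5 µM H3K4me3, 25 µM 2-OG, 50 µM Fe(II), 100 µM ascorbate, 0.25 mM NAD⁺, 0.25 U/mL FDH; ΔRFU over 30 min.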
Starred values were filed as active, the others as inactive; i = inactive. This excerpt belongs to a sample that is enriched for hits. Potency is the fitted concentration of half-maximal effect.

SMILES	KDM5B inhibitor
COc1ccc(-c2cn3cc(C(=O)NCC(N)=O)nc3c(=O)n2CC2CC2)c(F)c1	i
COc1ccc(-c2cnc3n[nH]c(-c4ccc5c(c4)OCO5)c3n2)cc1	i
CCOC(=O)C1(Cc2ccccc2F)CCCN(C(=O)c2ccc(-n3ccnc3)cc2)C1 (centres undefined)	i
Cc1cccc(-c2ccc(C=O)cc2)c1	45µM*
Cc1ccc(-c2nnn3c2nc(NCCc2ccc(Cl)cc2)c2ccccc23)cc1	i
O=C(CSc1ccc2c(c1)OCCCO2)c1ccc[nH]1	i
COCc1cn2c(=O)n(C)cc(-c3ccnc(OC)c3)c2n1	32µM*
CCCNC(=O)NC(=O)CN(C)C(C)C1CC1 (centres undefined)	i
Cc1ncsc1CCC(=O)N(C)Cc1csc(-c2ccccc2)n1	i
CN1CCN(CCCNc2nc3ccccc3c3nc(-c4ccccc4)nn23)CC1	i
O=C(C1CN(C(=O)c2cccc(Cl)c2Cl)c2ccccc2O1)N1CCOCC1 (centres undefined)	i
O=C(NCc1cccc(C(F)(F)F)c1)c1cnc(-c2ccccc2)nc1-c1ccncc1	i
COc1ccc2nc(NC(=O)c3cc(=O)c4ccc(C)c(C)c4o3)sc2c1	i
CCn1nc(C(C)C)cc1C(=O)N1CCN(C)C2(CCC(=O)N(C)CC2)C1 (centres undefined)	i
O=C(NCc1ccnc2[nH]ccc12)c1cccc(Cl)c1	35µM*
C[C@H](NC(=O)C[C@@H]1c2nc(NC(=O)c3ccc(F)cc3)sc2C[C@@H]2[C@](C)(CO)[C@H](O)CC[C@]21C)c1ccccc1	32µM*
COc1ccc(C(=O)N2CCCC3(C2)C(=NC2CCCCC2)NC(=O)N3c2cccnc2)cc1 (centres undefined)	i
CN(C)C(=O)c1ccc(-c2ccc(N3CCCCCC3)nc2)cc1	28µM*
Cc1ccc(C(=O)NC(Nc2ccccc2F)C(=O)c2ccccc2)cc1 (centres undefined)	i
CCOc1ccc(C(=O)CSc2nc3cc(C(=O)NCC(C)C)ccc3c(=O)n2CCOC)cc1	i
Cc1cccc(NC(=O)NC(C(=O)N2CCc3ccccc32)c2ccccc2)c1 (centres undefined)	i
COc1ccc(-c2[nH]ncc2CNc2cc(C3CC(O)C3)nc(C)n2)cc1 (centres undefined)	i
COc1ccc(-c2ccc3ncc(Nc4cc(F)ccc4OC)n3n2)cn1	i
CCC(C)NC(=O)c1cc(SC)ccc1C (centres undefined)	i
COc1cccc(-c2ncc3c(n2)OCCN(c2ccccc2)C3=O)c1OC	i
SMILES	KDM5B inhibitor
CC(Sc1ccccc1)C(=O)OCc1nc(N)nc(Nc2ccc(Cl)cc2)n1 (centres undefined)	i
Cc1ccc(C(=O)N2CCN(c3cc(-c4ccc(Cl)cc4)[nH]n3)CC2)cc1F	i
COC(=O)c1ccc(COc2ccccc2/C=C2\CCc3cc(OC)ccc3C2=O)cc1	i
Cn1ccnc1C(=O)N1CCC(N2C(=O)C3(CCCCC3)C2c2ccncc2)CC1 (centres undefined)	i
COc1ccc(-c2nc(C)nc3c2CCN(CC2CC2)CC3)cc1	40µM*
Cc1ccc2oc([C@H]3CCN(Cc4c[nH]c5ccccc45)C3)nc2c1	13µM*
CN(CC(=O)Nc1cccc2ccccc12)C(=O)c1ccc(NS(=O)(=O)c2ccc(F)cc2)cc1	i
C#CCNC(=O)c1nc(-c2cccnc2)c2cnccn12	i
CC(C(=O)Nc1ccccc1C#N)N(C)Cc1ccccc1N1CCCCC1 (centres undefined)	i
Cc1cccc(OC(C)c2nc(-c3cccc(Br)c3)no2)c1 (centres undefined)	i
COCCN1Cc2ccc(Nc3cccnc3)nc2C(C)(C(=O)NCc2ccncc2)C1 (centres undefined)	25µM*
C[C@]1(CO)[C@H]2Cc3sc(NC(=O)c4ccco4)nc3[C@@H](CC(=O)NCc3ccccc3)[C@]2(C)CC[C@H]1O	i
COc1cc(N2C[C@H]3OC(=O)N(Cc4ccccc4OC)[C@H]3C2)ncn1	i
Cc1noc(C)c1-c1cc2cc(CN(C)C)oc2c(NCc2cccc(F)c2)n1	i
Cc1cccc(S(=O)(=O)Nc2cccn3nc(C4CCC4)nc23)c1	i
COc1ncccc1-c1cnc2[nH]cc(CC(=O)Nc3ccn(C)n3)c2c1	32µM*
COC(=O)c1ccccc1NC(=O)Cn1ccn2nc3c(c2c1=O)CCCC3	i
O=C(Nc1ccc(C2(C(=O)N3CCN(c4ccccn4)CC3)CCCCC2)cc1)C1CC1	28µM*
CCCCC(=O)N/N=C/c1ccc(C)cc1	i
COc1cccc(-c2ncc[nH]2)c1	i
O=C(c1cccnc1)N1CCC2(CC1)COc1ccccc1NC2=O	i
O=[S+]([O-])(c1ccc(Br)cc1)c1nnn2c1nc(NC1CCCC1)c1ccccc12	i
O=C(Cc1ccsc1)N1CCC2(CC1)CN(c1ccncn1)CC2CO (centres undefined)	i
Cc1cc(C(F)(F)F)n2ncc(C(=O)N3C[C@@H](C)[C@](O)(C4CCC4)C3)c2n1	i
CC(=O)NCC(=O)N1CCCn2cc(-c3ccccc3)nc21	i
SMILES	KDM5B inhibitor
O=C(NCCCN1CCc2ccccc2C1)c1ccccc1C(F)(F)F	i
COCCN1CC2(CCC1=O)CCN(c1nc(C(C)C)ccc1C#N)CC2	28µM*
CC(=O)N1CCN(c2nc3c(s2)CC(C(=O)Nc2cc(Cl)ccc2F)CC3)CC1 (centres undefined)	i
CC1CCN(c2nc3c(-c4cccc(Br)c4)nnn3c3ccccc23)CC1	i
O=C(Nc1ccc([C@@H](O)[C@H]2COCC(=O)N2Cc2ccccn2)cc1)c1cnccn1	i
CS(=O)(=O)N1CCC(Oc2ccccc2-c2nc(C3CC3)no2)C1 (centres undefined)	i
COc1ccc(Cl)cc1-c1ccc2c(c1)C(=O)N1CCN(C(=O)CC(C)(C)C)C[C@@H]1C(=O)N2	i
COc1ccc(C(=O)N2CCN(c3nnc4c(Cl)cccn34)CC2)cc1	i
O=C(NC[C@H]1O[C@@H](CO)[C@@H](O)[C@H]1N1CCN(c2ccccn2)CC1)c1ccccc1	i
O=C(CSc1nc(Cl)nc2nc[nH]c12)Nc1ccc(OC(F)(F)F)cc1	i
COC(=O)CNC(=O)c1nc(-c2ccc(Cl)cc2Cl)c2cnccn12	79µM*
CC1(C(=O)N2CCC(c3ccccc3)CC2)CCc2cnc(Nc3ccncc3)nc21 (centres undefined)	i
N#CC1=C(N)OC2=C(C(=O)CC(c3ccccc3)C2)C1c1ccccc1C(F)(F)F (centres undefined)	i
Cn1c(=O)c2c(ncn2CCC(=O)Nc2cccc(C(N)=O)c2)n(C)c1=O	i
Cc1nn(-c2ccc3nncn3n2)c2c1C(c1ccccc1OCc1ccccc1)CC(=O)N2 (centres undefined)	i
CCC(=O)Nc1nc2c(C)cc(NS(=O)(=O)c3cccc(Cl)c3C)cc2s1	i
CNC(=O)[C@@H]1CN(S(=O)(=O)c2ccc(F)c(C)c2)C[C@H]1C1CCN(C)CC1	22µM*
O=C(N[C@H](c1cccs1)C1CC(O)C1)c1cnn2cc(CCO)cnc12 (some centres undefined)	14µM*

Screens as filed in PubChem.
